In PubChem BioAssay (NCATS):
Records with an inconclusive call do not appear. Active and inactive are the calls of the source. Unless noted, calls follow the shape of the dose curve; as a rule, active = well fitted inhibition curve with a large enough effect; inconclusive = small, poorly fitted or top-dose-only effect; inactive = flat fitted curve, though single readings scatter.

Experiments:
[1] = qHTS drug screen for cell cycle checkpoint inhibitors in PARPi-resistant BRCA-mutant ovarian cancer cell lines. (AID 1963452; calls by dose curve); conditions: PEO1/OlaR viability, CellTiter-Glo luminescence, 96 h; for Z-AUC: stronger effect = lower value
Summary of the method: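 PEO1, PEO4 and PEO1/OlaR ovarian cancer cells, 600 per well, exposed 96 h at 37C to a dilution series. Viability read by CellTiter-Glo luminescence, normalized to DMSO and empty wells; activity summarized as Z-AUC.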

[2] = qHTS profiling for inhibitors of Plasmodium falciparum proliferation (AID 504749); also: nearly all actives have a fitted effect of over 60% in size;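 as to activity, negative = inhibition: 0% = DMSO vehicle and full inhibition = artemisinin control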; conditions: P. falciparum in erythrocytes, SYBR Green DNA, 72 h
Summary of the method: (§1)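 Three-day growth assay of blood-stage parasites in erythrocytes (0.3% parasitemia, 2.5% hematocrit) at 37 C, 5% CO2, quantified by SYBR Green DNA staining after overnight detergent lysis.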

[3] = tested on: 3D7; assay: as above; conditions: P. falciparum in erythrocytes, SYBR Green DNA, 72 h; series mostly up to 28.7 µM
Summary of the method: as §1

[4] = tested on: AA1029; assay: as above; conditions: P. falciparum in erythrocytes, SYBR Green DNA, 72 h; series mostly up to 28.7 µM
Summary of the method: as §1

[5] = tested on: 7G8; assay: as above; conditions: P. falciparum in erythrocytes, SYBR Green DNA, 72 h; series mostly up to 28.7 µM
Summary of the method: as §1

[6] = measured here: PEO1 parental Z-AUC
[7] = at 12.8 µM (top of the series), parasite line A
[8] = at 12.8 µM (top of the series), parasite line B
[9] = at 28.7 µM (top of the series), parasite line B
[10] = at 28.7 µM (top of the series), parasite line A
Potency is read from the fitted curve at half-maximal effect.

Compound: C[C@]12C=CC(=O)C=C1CC[C@@H]1[C@@H]2[C@@H](O)C[C@@]2(C)[C@H]1CC[C@]2(O)C(=O)CO
- Z-AUC [1]: -0.821 (inactive)
- Z-AUC [1, 6]: 0.0884
- Z-AUC ([1]; measured here: PEO4 Z-AUC): -0.444

Compound: CC1(C)O[C@@H]2C[C@H]3[C@@H]4C[C@H](F)C5=CC(=O)C=C[C@]5(C)[C@H]4[C@@H](O)C[C@]3(C)[C@]2(C(=O)CO)O1
- Z-AUC [1]: 0.212 (inactive)
- Z-AUC [1, 6]: 1.77
- Z-AUC ([1]; measured here: PEO4 Z-AUC): 0.487

Compound: CCN(CCCc1ccccc1)CCCc1ccccc1
- activity, negative = inhibition [2, 7]: -8.39% (inactive)
- activity, negative = inhibition [2, 8]: -11% (inactive)
- Potency [3]: inactive

Compound: CCCCCCCCCCCCCCCC[N+](C)(C)CCN(Cc1ccc(OC)cc1)c1ncccn1
- activity, negative = inhibition [2, 7]: -28.5% (inactive)

Compound: CC/C(=C(/CC)c1ccc(O)cc1)c1ccc(O)cc1
- Z-AUC [1]: -0.318 (inactive)
- Z-AUC [1, 6]: -0.188
- Z-AUC ([1]; measured here: PEO4 Z-AUC): 0.271
- activity, negative = inhibition [2, 9]: -19.4% (inactive)
- Potency [3]: inactive
- Potency [4]: inactive

Compound: C[C@]12CCC(=O)C=C1[C@@H]1C[C@@H]1[C@H]1[C@@H]3[C@@H]4C[C@@H]4[C@@]4(CCC(=O)O4)[C@@]3(C)CC[C@@H]12
- Z-AUC [1]: 1.29 (inactive)
- Z-AUC [1, 6]: 0.636
- Z-AUC ([1]; measured here: PEO4 Z-AUC): 1.11

Compound: O=c1c(-c2ccccc2)c1-c1ccccc1
- Potency ([2]; parasite line A): 11.2 µM (active)
- Potency ([2]; parasite line B): 10 µM (active)
- Potency [3]: 11.2 µM (active)
- Potency [5]: 8.91 µM (active)

Compound: COc1cc(NS(C)(=O)=O)ccc1Nc1c2ccccc2nc2ccccc12
- Z-AUC [1]: -0.779 (inactive)
- Z-AUC [1, 6]: -1.77
- Z-AUC ([1]; measured here: PEO4 Z-AUC): -0.818
- Potency ([2]; parasite line A): 2 µM (active)
- Potency ([2]; parasite line B): 3.16 µM (active)
- Potency [3]: 2 µM (active)
- Potency [5]: 1.26 µM (active)
- Potency [4]: 3.55 µM (active)

Compound: CC(=O)N(O)CCCCCNC(=O)CCC(=O)N(O)CCCCCNC(=O)CCC(=O)N(O)CCCCCN
- Z-AUC [1]: -0.069 (inactive)
- Z-AUC [1, 6]: -0.402
- Z-AUC ([1]; measured here: PEO4 Z-AUC): -0.683
- activity, negative = inhibition [2, 7]: 5.32% (inactive)
- activity, negative = inhibition [2, 8]: 1.3% (inactive)
- Potency [3]: inactive
- Potency [5]: inactive
- Potency [4]: inactive

Compound: Oc1c(I)cc(Cl)c2cccnc12
- Potency ([2]; parasite line A): 8.91 µM (active)
- Potency ([2]; parasite line B): 8.91 µM (active)
- Potency [3]: inactive

Compound: COc1cccc2c1C(=O)c1c(O)c3c(c(O)c1C2=O)C[C@@](O)(C(=O)CO)C[C@@H]3O[C@H]1C[C@H](N)[C@H](O)[C@H](C)O1
- Z-AUC [1]: -0.906 (inactive)
- Z-AUC [1, 6]: -0.971
- Z-AUC ([1]; measured here: PEO4 Z-AUC): -0.369

Compound: C[C@]12CC[C@@H]3c4ccc(O)cc4CC[C@H]3[C@@H]1CC[C@@H]2O
- Z-AUC [1]: 0.573 (inactive)
- Z-AUC [1, 6]: 0.0962
- Z-AUC ([1]; measured here: PEO4 Z-AUC): 0.419
- activity, negative = inhibition [2, 10]: 14.2% (inactive)
- activity, negative = inhibition [2, 9]: 10.8% (inactive)
- Potency [3]: inactive
- Potency [5]: inactive
- Potency [4]: inactive

Compound: c1ccc(CNCCNCc2ccccc2)cc1
- activity, negative = inhibition [2, 10]: 2.06% (inactive)
- activity, negative = inhibition [2, 9]: 5.37% (inactive)
- Potency [3]: inactive
- Potency [5]: 10 µM (active)

Compound: COc1cccc2c1C(=O)c1c(O)c3c(c(O)c1C2=O)C[C@@](O)(C(C)=O)C[C@@H]3O[C@H]1C[C@H](N)[C@H](O)[C@H](C)O1
- Potency [1]: 0.174 µM (active)
- Z-AUC [1, 6]: -2.1
- Z-AUC ([1]; measured here: PEO4 Z-AUC): -2.06
- Potency ([2]; parasite line A): 3.55 µM (active)
- Potency ([2]; parasite line B): 7.08 µM (active)
- Potency [3]: 2 µM (active)
- Potency [5]: 1.26 µM (active)
- Potency [4]: 4.47 µM (active)
